Measured values published in the supplement of paper PMC6555819.

Experiments:
Test in all cases: PBM binding z-score (relative to random genomic background probes); higher = stronger binding; sequences stand for … in GC…GCGATTGACAGCGTAGAATGAAGG
[1] = system: PPARg:RXRa DBDmut IVT, anti-RXR (DBD mutation: RXRa K156A/R161A, NR concentration 270 nM, RXRa partner concentration 90 nM)
Summary of the method: (§1)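 Binding buffer was PBS pH 7.4 with 2% milk, 0.02% Triton X-100, 1 mM DTT, 0.2 mg/mL BSA and 0.4 mg/ml salmon testes DNA. In it, ligand-free nuclear receptor dimers were incubated 1 h on custom Agilent 4×180K protein-binding microarrays carrying double-stranded probes. Antibodies against each partner (one per run) detected binding, and z-scores were calculated against random background probes after regression normalization of scanned fluorescence.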

[2] = system: PPARg:RXRa IVT, anti-PPARg (NR concentration 270 nM, RXRa partner concentration 90 nM)
Summary of the method: as §1

[3] = system: PPARg DBDmut:RXRa IVT, anti-PPARg (DBD mutation: PPARg1 K132A/R137A, NR concentration 270 nM, RXRa partner concentration 90 nM)
Summary of the method: as §1

[4] = system: PPARg DBDmut IVT, anti-PPARg (DBD mutation: PPARg1 K132A/R137A, NR concentration 270 nM)
Summary of the method: as §1

[5] = system: PPARg homodimer (NR concentration 180 nM)
Summary of the method: as §1

[6] = system: PXR:RXRa (NR concentration 270 nM, RXRa partner concentration 90 nM)
Summary of the method: as §1

[7] = system: PXR homodimer (NR concentration 270 nM)
Summary of the method: as §1

[8] = system: RARa:RXR (NR concentration 270 nM, RXRa partner concentration 90 nM)
Summary of the method: as §1

[9] = system: RARa homodimer (NR concentration 270 nM)
Summary of the method: as §1

[10] = system: RARb:RXRa (NR concentration 270 nM, RXRa partner concentration 90 nM)
Summary of the method: as §1

Row | Sequence | PBM binding z-score [1] | PBM binding z-score [2] | PBM binding z-score [3] | PBM binding z-score [4] | PBM binding z-score [5] | PBM binding z-score [6] | PBM binding z-score [7] | PBM binding z-score [8] | PBM binding z-score [9] | PBM binding z-score [10]
1 | CCTTACGGTTCACTCCAGGTTATAGCATCGGAGT | 0.278 | 0.401 | 0.147 | 1.01 | 1.62 | 3.53 | 1.46 | 2.25 | 1.57 | 1.29
2 | TCTTGTAGATCAATCAGGTTAAGAAAGCCTGAGT | 1.98 | 0.808 | 1.29 | 0.885 | -0.302 | 0.413 | -0.0985 | 0.669 | -0.252 | 0.281
3 | CCTAGTTGGTCAAGGTCAAACACGCTATAGGTAC | 2.18 | 3.37 | 0.444 | 1.42 | 3.34 | 4.48 | 3.25 | 4.41 | 2.79 | 4.19
4 | ACAGATAGGTGATGAAGGTAACTCAGGCTATCAT | 0.825 | 0.996 | 0.38 | 0.000268 | 0.111 | 0.00334 | -0.296 | 0.286 | 0.188 | 0.11
5 | CCCACTGGGGCAGAAAGGTTACCATACCATCCGG | 2.2 | 3.8 | -0.946 | -0.994 | 1.02 | 0.703 | -0.212 | 1.59 | -0.0999 | 1.86
6 | ATGGAAAGGTCGACGAGGTGAGTATACACCGTTT | 0.338 | 1.89 | 0.736 | 1.01 | 1.38 | 2.96 | 0.609 | 3.54 | 0.422 | 3.73
7 | TCATACAGGTAAAGGTGAAAGTCGAACGATATGA | 2.37 | 2.45 | 1.8 | 0.696 | 0.957 | 1.03 | 0.178 | 1.82 | 1.18 | 2.19
8 | CCAGACAGGGGAGAAGGTAACTCAGCCTCGATTA | 0.0282 | -0.359 | -0.398 | -1.2 | 0.413 | -0.427 | -0.0553 | -0.353 | 0.21 | -0.286
9 | CAAACTAGATCAAAGGTCAAAGTCGAGCCAACCA | 4.3 | 6.8 | 1.17 | 1.55 | 4.96 | 5.7 | 1.84 | 6.94 | 2.11 | 4.83
10 | GCTGCTAGGTCAGGTTGGTGAGCTAACGGGTACG | 2.52 | 1.93 | -0.822 | -0.37 | 0.201 | 0.142 | -0.5 | 0.873 | -0.817 | 3.24
11 | TGAAAGAGGTTATAAGATCAGGGAACGTTGCAAA | -0.304 | 0.748 | -0.617 | 0.266 | 0.0455 | 0.781 | -0.571 | 1.59 | -0.227 | 1.56
12 | GCTTACGGGTCAAGGGTTATAGCATGAATAGAAT | 3.76 | 5.31 | 1.91 | 1.82 | 3.12 | 4.69 | 0.12 | 7.06 | 0.958 | 4.27
13 | AGAACGAGGGCACACTGAGTTGATAGCAGAGTAG | 3.87 | 3.8 | 0.337 | 0.314 | 0.871 | 1.29 | 0.305 | 0.924 | 0.142 | 2.16
14 | TCTCGGAGGACAAGAAGGTCAGAGCTTTCCAGAG | 1.27 | 0.839 | -0.347 | -1 | 0.686 | 1.71 | 1.64 | 1.69 | 0.0458 | 3.07
15 | GATACAGGGTCAAGTCCAGAGTACGCGTATTGAT | 3.07 | 4.1 | 1.84 | 0.844 | 4.21 | 4.36 | 0.54 | 5.16 | 1.38 | 4.64
16 | GGAATGAGGGCAAAGTTGATAGCATCTGTCGACG | 5.52 | 4.71 | 1.48 | 0.0505 | 0.811 | 1.43 | 0.53 | 1.95 | 0.171 | 2.36
17 | TGTCAAAGTGCAAAGGTAACGTAAGTATCCACAC | 0.00516 | 2.98 | 0.574 | 0.92 | 1.09 | 1.76 | 0.397 | 2.57 | 0.0756 | 2.38
18 | ATCTCTAGGTAAAGATAGTTCCGTGAATGCAAAT | 1.2 | 1.52 | 1.55 | 0.949 | 0.486 | -0.0332 | 0.339 | 0.23 | 0.96 | -0.0284
19 | CGAGACAGGTGAGAAGGTAACTCAGCCTCGATTA | 0.944 | 0.575 | -0.719 | -0.428 | 0.307 | -0.433 | -0.255 | -0.528 | -0.321 | 0.602

Row | Sequence | PBM binding z-score [1] | PBM binding z-score [2] | PBM binding z-score [3] | PBM binding z-score [4] | PBM binding z-score [5] | PBM binding z-score [6] | PBM binding z-score [7] | PBM binding z-score [8] | PBM binding z-score [9] | PBM binding z-score [10]
20 | CGTCAAAGTTCAACTAAGGTAAAGTAAAGCACGC | 0.496 | 2.11 | 0.89 | 1.16 | 3.47 | 5.32 | 2.92 | 4.16 | 2.06 | 5.39
21 | ACTAGTTGGTCAGCTGAGGTCCCACACAATTCGG | 0.847 | 1.02 | -0.38 | 1.01 | 0.419 | 0.0973 | -0.424 | 0.479 | -0.0479 | 0.921
22 | CGACCTAGGTCATTGACAGGACAGTGAATAGTAA | 3.78 | 3.8 | 0.789 | 0.214 | 2.3 | 1.99 | -0.114 | 3.08 | 0.169 | 3.9
23 | CCCGACAGGTGAAAGGTAACTCAGTCTGGTACGC | 1.64 | 2.67 | -0.316 | -0.825 | 0.815 | 0.798 | 0.0265 | 1.73 | 0.375 | 1.09
24 | ATATGTAGGTTAACGGTCATTCAGGTTGGTTCGC | 8.01 | 8.1 | 3.09 | 2.01 | 2.2 | 1.84 | 0.701 | 2.01 | 0.573 | 2.41
25 | ATCGAAAGGTCGACGAGGTGAATATACACCGTTT | 0.98 | 2.07 | 1.87 | 0.44 | 2.04 | 3.88 | 1.24 | 4.49 | 1.02 | 3.94
26 | CGAACTAGGTCATTGACAGGAAAGTGAATAGTAA | 7.79 | 8.25 | 2.11 | 2.92 | 1.37 | 1.37 | 0.599 | 2.02 | 0.0841 | 3.59
27 | TAGCCTAGGTCAGATCGGGCTAGTATACGCTATA | 0.118 | 1.07 | -0.407 | -0.708 | 0.037 | 0.63 | -0.428 | 1.5 | -0.679 | 2.78
28 | ACTCGGAGGACAAAGGTCGGAGCTACGCCAGTGA | -0.0622 | 1.75 | -0.143 | -0.29 | 0.786 | 1.29 | -0.332 | 1.84 | -0.447 | 2.34
29 | TAGCCTAGGTCATTGGGCCAGTAAAGTACGCATC | 2.98 | 3.93 | -0.798 | -0.582 | 0.663 | 1.55 | -0.454 | 2.08 | 0.18 | 3.63
30 | CGAACTAGGTCCAGGACAGTGAATCTCCGCACGC | 2.08 | 0.856 | -0.489 | -1.24 | -0.302 | -0.535 | -0.312 | -0.417 | -0.0938 | 0.00636
31 | TGTCAAAGTTCAAAGGTAACGCAAGTATCCACAC | 0.302 | 4.95 | 0.987 | 0.888 | 3.82 | 6.07 | 4.47 | 7.09 | 1.84 | 5.19
32 | TCAGACAGGTGAAGTTAACTCAGGTACGCAGTCG | 2.34 | 0.646 | 0.282 | -0.426 | 0.226 | 0.543 | 0.31 | 0.876 | 0.495 | 1.03
33 | AATACAGGGTCTCTAGGCCAGAGTAGGTACGAAT | 0.633 | 1.69 | -0.23 | -0.134 | 0.115 | -0.522 | -0.459 | -0.47 | -0.399 | 0.389
34 | AGACCAAGGTGATCGTGAGGTCGTTGATACTAAC | 0.783 | 0.9 | -0.832 | -0.109 | 0.38 | 2.79 | 0.858 | 1.72 | -0.21 | 1.32
35 | ACAGACACGTGATGAAGGTAACTCAGGCTATCAT | -0.318 | -0.0146 | 0.501 | 0.226 | 0.142 | -0.0986 | 0.0203 | 0.352 | 0.63 | -0.138
36 | TCTAGTTGGTCACGGCGGTCACACACGACGGGTA | 2.36 | 3.13 | 1.09 | 1.25 | 1.16 | 0.555 | 0.174 | 0.871 | 0.669 | 2.52
37 | CCTATTAGTAGACCATAAGGGCAACCGAAGCTCG | 1.88 | 1.11 | 0.0545 | 0.0708 | 1.4 | 0.71 | 0.501 | 0.768 | 1.33 | 1.25
38 | CGTCCAAGGTCAAAGCTCAGTGAAGAGATGACGG | 3.54 | 3.35 | 0.259 | -0.242 | 3.06 | 3.96 | 0.865 | 4.6 | 1.16 | 5.14
